Measurements: PubChem BioAssay (NCATS)
Records with an inconclusive call do not appear. Calls of active or inactive are those of the source. Calls follow the shape of the dose curve; as a rule, active = well fitted curve in the direction sought with a large enough effect; inconclusive = small, poorly fitted or top-dose-only effect, or another doubt; inactive = no such curve, though single readings can be large; an effect the other way counts as inactive or inconclusive.

Experiments:
[1] = MultiTox-Fluor Cytotoxicity Assay - LYMP1-001 - Dead Cells (AID 946); details: LYMP1-001 lymphoblastoid cells, dead-cell protease fluorescence; series mostly up to 92.2 µM
Outline: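 Cytotoxicity as increased dead-cell protease fluorescence (bis-AAF-R110, 485/520 nm), read 60 min after MultiTox-Fluor reagent. Human lymphoblastoid line exposed 16 h; Hill-fitted AC50, with DMSO as 0% and 15 uM tetraoctylammonium bromide as 100%.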

[2] = MultiTox-Fluor Cytotoxicity Assay - LYMP1-001 - Live Cells (AID 947); details: LYMP1-001 lymphoblastoid cells, live-cell protease fluorescence viability; series mostly up to 92.2 µM
[3] = Cell Viability - LYMP1-002 - Assay at 16 hr (AID 948); details: LYMP1-002 lymphoblastoid cell viability; series mostly up to 92.2 µM
Outline: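 Seed 2500 LYMP1-002 cells per well in complete medium and hold 5 hr at 37 C. Add compound across a concentration series and incubate 16 hr at 37 C. Add CellTiter-Glo, wait 30 min at room temperature, read luminescence.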

[4] = MultiTox-Fluor Cytotoxicity Assay - LYMP1-002 - Live Cells (AID 955); details: LYMP1-002 lymphoblastoid live-cell protease fluorescence viability; series mostly up to 46.1 µM
Outline: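 Human lymphoblastoid LYMP1-002 cells, 2500/well in complete medium, rested 5 hr at 37 C, then exposed to compounds for 16 hr at 37 C. Live-cell protease cleavage of GF-AFC read by fluorescence (Ex/Em 405/510) after 60 min at room temperature; AC50 from Hill fits.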

[5] = MultiTox-Fluor Cytotoxicity Assay - LYMP1-002 - Dead Cells (AID 960); details: LYMP1-002 lymphoblastoid cells, dead-cell protease fluorescence; series mostly up to 46.1 µM; also: nearly all actives have a fitted effect of over 60% in size
Outline: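 Human lymphoblastoid cells (LYMP1-002), 2500/well in complete medium, were exposed to compounds for 16 hr at 37 C. Dead-cell protease activity was read as bis-AAF-R110 fluorescence (Ex/Em 485/520), normalized to DMSO and 15 uM tetraoctylammonium bromide; AC50 from Hill fits.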

[6] = MultiTox-Fluor Cytotoxicity Assay - LYMP1-003 - Dead Cells (AID 961); details: LYMP1-003 lymphoblastoid cells, dead-cell protease fluorescence; series mostly up to 92.2 µM; also: nearly all actives have a fitted effect of over 70% in size
Outline: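 Dead-cell protease release, detected as bis-AAF-R110 fluorescence at 485/520 nm, was measured in LYMP1-003 cells after 16 h compound treatment at 37 C. AC50 values came from Hill-modeled qHTS curves normalized to DMSO (0%) and 15 uM tetraoctylammonium bromide (100%).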

[7] = MultiTox-Fluor Cytotoxicity Assay - LYMP1-003 - Live Cells (AID 962); details: LYMP1-003 lymphoblastoid cells, MultiTox-Fluor live-cell protease fluorescence; series mostly up to 92.2 µM;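 also: cytotoxic hits lower the live-cell protease signal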
Outline: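 LYMP1-003 human lymphoblastoid cells (2500/well) in complete medium were preincubated 5 hr at 37 C, then exposed to compounds for 16 hr at 37 C. Live-cell protease cleavage of GF-AFC read by fluorescence (Ex/Em 405/510); AC50 from Hill fits.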

[8] = Cell Viability - LYMP1-003 - Assay at 24 hr (AID 963); details: LYMP1-003 lymphoblastoid cell viability; series mostly up to 92.2 µM
Outline: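 Human lymphoblastoid LYMP1-003 cells (2500/well) were rested 5 hr at 37 C, then exposed to compounds in complete medium for 24 hr at 37 C. Cellular ATP was quantified by CellTiter-Glo luminescence, and AC50 values came from Hill fits of concentration-response data.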

[9] = Cell Viability - LYMP1-003 - Assay at 40 hr (AID 964); details: LYMP1-003 lymphoblastoid viability; series mostly up to 92.2 µM; also: nearly all actives have a fitted effect of over 60% in size
Outline: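 Human lymphoblastoid LYMP1-003 cells, 2500/well in complete medium, rested 5 hr at 37 C, then exposed to compounds for 40 hr at 37 C. Viability read as intracellular ATP by CellTiter-Glo luminescence; AC50 from Hill fits of concentration-response data.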

Measured: outcome

C[C@@H]1C[C@H]2[C@@H]3CCC4=CC(=O)C=C[C@]4(C)[C@@]3(F)[C@@H](O)C[C@]2(C)[C@@]1(O)C(=O)CO
inactive: [1] | [2] | [3] | [4] | [5] | [6] | [7] | [8] | [9]
